In the library only some 9.3% were active in any assay of this set; here they are far more common.
NPC1 promoter act = qHTS Assay for NPC1 Promoter Activators; AID 485313, 2010; 320,000 compounds, 2.4% hits; Potency, µM (top dose mostly 9.22 µM), for inactives: at the highest dose activation, hits mostly activators; Huh7 NPC1 promoter luciferase reporter, 24 h; further: % of control where 0% means no effect; nearly all actives have a fitted effect of over 60% in size
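Luminescence from an NPC1 promoter-driven luciferase reporter in stably transfected Huh7 cells was measured after 24 h compound treatment at 37 °C, followed by 10 min ambient incubation with luciferase detection reagent.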
ELG1 repair inh = qHTS screen for small molecules that inhibit ELG1-dependent DNA repair in human embryonic kidney (HEK293T) cells expressing luciferase-tagged ELG1. HEK293T ELG1-luciferase reporter, luminescence, 16 h; DNA damage induced by 5-fluorouridine. Potency, µM (titrated, usually from 46.1 µM), without a hit: at the top dose activity change, negative = inhibition, usual class: inhibitors. 330,000 compounds, 2.3% hits. AID 504467, 2011; further: on the % scale 0 is the no-effect control and ±100 the full control effect; nearly all actives have a fitted effect of over 55% in size
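Quantitative HTS, concentration-response format. 2,000 cells/well co-treated with 5-fluorouridine and compound, 16 hr in 5% CO2 at 37 °C; ONE-Glo luminescence read after 30 min.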
FLuc modulator = qHTS profiling assay for firefly luciferase inhibitor/activator using purifed enzyme and Km concentrations of substrates (counterscreen for miR-21 project); Luciferin 4-monooxygenase (Photinus pyralis), P08659; AID 588342, 2011; 360,000 compounds, 6.9% hits; purified FLuc, Km substrates, luminescence inhibition; Potency, µM (highest dose often 57.5 µM), inactives show top-dose activity change, negative = inhibition, most hits filed as inhibitors;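 further: plate controls were vehicle for no effect and reference inhibitor for full effect; nearly all actives have a fitted effect of over 55% in size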
Target sequence (P08659 whole entry, looked up): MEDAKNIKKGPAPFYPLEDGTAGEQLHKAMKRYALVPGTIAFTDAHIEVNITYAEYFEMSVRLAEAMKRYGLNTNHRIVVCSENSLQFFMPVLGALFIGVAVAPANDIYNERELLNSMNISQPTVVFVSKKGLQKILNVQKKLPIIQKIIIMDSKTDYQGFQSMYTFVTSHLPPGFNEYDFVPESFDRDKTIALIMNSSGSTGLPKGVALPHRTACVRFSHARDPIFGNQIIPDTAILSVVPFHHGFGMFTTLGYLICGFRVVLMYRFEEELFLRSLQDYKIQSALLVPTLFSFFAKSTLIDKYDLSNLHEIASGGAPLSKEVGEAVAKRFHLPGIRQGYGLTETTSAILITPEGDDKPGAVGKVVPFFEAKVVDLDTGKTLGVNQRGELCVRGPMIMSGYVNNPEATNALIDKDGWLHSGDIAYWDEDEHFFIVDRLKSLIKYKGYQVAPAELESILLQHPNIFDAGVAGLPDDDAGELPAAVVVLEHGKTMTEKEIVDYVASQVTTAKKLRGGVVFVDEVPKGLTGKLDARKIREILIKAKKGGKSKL
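Purified P. pyralis luciferase, 10 nM final, with Km-level 10 uM D-luciferin and 10 uM ATP in 50 mM Tris acetate pH 7.5, 10 mM Mg acetate, 0.01% Tween-20, 0.05% BSA; 6-point qHTS titration about 60 µM downward; luminescence read.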
SMN2 splice up = qHTS Assay for Enhancers of SMN2 Splice Variant Expression; HEK293 SMN2-luciferase splicing reporter, luminescence, 30-36 h; Potency, µM (titrated, usually from 46.1 µM), for the others: at the highest dose activity change, positive = activation, actives largely listed as activators; 210,000 compounds, 2.8% hits; AID 1458, 2008; further: % of control where 0% means no effect; nearly all actives have a fitted effect of over 55% in size
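HEK293 cells carry an SMN2 […]–luciferase reporter in which exon 7 inclusion puts luciferase in frame. Cells were plated 10-12 h before compound addition, then incubated 30-36 h at 37C. ONE-Glo luminescence was read; sodium butyrate at 4.5 mM final served as control.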
Rab9 promoter act = qHTS Assay for Rab9 Promoter Activators; Huh7 Rab9 promoter-luciferase reporter, luminescence, 24 h; Potency, µM (doses to about 9.22 µM), without a hit: top-dose activation, negative = inhibition, actives largely listed as activators; 320,000 compounds, 2.8% hits; AID 485297, 2010; further: % of control where 0% means no effect; nearly all actives have a fitted effect of over 60% in size
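Stable Rab9-luc Huh7, 1500 cells/well, 2 h settle; cmpd in DMSO, 24 h, 37 °C/5% CO2; luciferase reagent 10 min RT; luminescence.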
ELG1 genotoxic = qHTS screen for small molecules that induce genotoxicity in human embryonic kidney (HEK293T) cells expressing luciferase-tagged ELG1. HEK293T ELG1-luciferase reporter, luminescence, 16 h. Potency, µM (highest dose often 46 µM), without a hit: at the highest dose activity change, positive = activation, hits mostly activators. 330,000 compounds, 1.3% hits. AID 504466, 2011; further: % of control where 0% means no effect; nearly all actives have a fitted effect of over 60% in size
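Reporter readout depends on ELG1 protein level, which increases with genetic stress. After 16 hr compound exposure at 37 °C, luciferase activity was quantified using ONE-Glo.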
* hit, by the source's call; ? = inconclusive; . = no result given. The call rests on the fitted dose curve; in most records, active means well fitted curve in the direction sought with a large enough effect; inconclusive means small, poorly fitted or top-dose-only effect, or another doubt; inactive means no such curve, though single readings can be large; an effect the other way counts as inactive or inconclusive. Potency means the concentration at half of the fitted maximal effect.

SMILES	NPC1 promoter act	ELG1 repair inh	FLuc modulator	SMN2 splice up	Rab9 promoter act	ELG1 genotoxic
CCCCNC(=O)CSc1nc2ccccc2nc1Cc1ccc(Cl)cc1	.	.	-0.9%	.	.	.
Cc1ccc(NC(=O)CSc2nnc(NC(=O)NC3CCCCC3)s2)cc1	.	.	0.953µM*	.	.	.
Cc1nc2ccccc2c2oc(C(=O)N3CCN(C4CCCCC4)CC3)cc12	-6.1%	7.31µM*	2.4%	-52.7%	-14.5%	-3.6%
CCOC(=O)N1CCC(c2cc(=O)n3[nH]c(-c4ccccc4)cc3n2)CC1	0.3%	5.4%	-2.6%	8.6%	-1.0%	2.3%
CC1CCCCN1C(=O)c1ccc(CS(=O)(=O)Cc2ccccc2)cc1 (configuration not stated)	-5.8%	-12.3%	2.9%	.	-0.9%	-11.1%
Cc1ccc(/C=N/NC(=O)Cc2ccc(O)cc2)s1	15.2%	24.0%	?	.	5.7%	12.6%
CCC1(c2ccc(F)cc2)NC(=O)N(CC(=O)Nc2ccc(N3CCCCC3)cc2)C1=O (configuration not stated)	2.7%	0.3%	?	.	1.3%	1.4%
Cc1nc(C#N)c(N/N=C/c2cccc(Cl)c2)o1	?	?	4.78µM*	11.2µM*	?	?
N#CC1=C(N)Oc2cc(N)ccc2C1c1cccc(F)c1 (configuration not stated)	-31.7%	2.91µM*	2.0%	.	-27.2%	1.5%
O=[N+]([O-])c1ccc(-c2nc(C(Cl)Cl)c3ccccc3n2)cc1	-37.1%	5.17µM*	3.5%	.	-55.3%	7.9%
O=C(CNC(=O)c1cccs1)c1ccc(F)cc1	0.501µM*	?	4.78µM*	6.31µM*	0.562µM*	?
Cc1c(C(=O)OC(C)C)sc(N)c1C(=O)OC(C)C	19.8%	?	21.3µM*	23.9%	26.7%	11.3%
Cc1ccc(CNC(=O)C2CCN(S(=O)(=O)c3ccc4c(c3)CCCN4C(=O)C3CCC3)CC2)cc1	.	.	2.3%	.	.	.
COC(=O)C1CCN(C(=O)c2ccc3nc(-c4cccc(OC)c4)oc3c2)CC1	1.78µM*	?	21.3µM*	.	2µM*	?
O=C(CNC(=O)c1ccc(F)cc1)Nc1ccccc1C(F)(F)F	2.7%	1.7%	4.9%	.	-2.8%	0.1%
Cc1ccc(Nc2cc(C)nn2-c2nc(C)cc(C)n2)cc1	-3.9%	14.6µM*	-2.3%	-39.9%	-13.0%	-1.6%
CCOC(=O)c1sc(NC(=O)c2ccc(C)o2)nc1C	-22.5%	?	6.01µM*	12.6µM*	-30.3%	5.8µM*
CCSc1nnc(-c2ccc(Cl)cc2Cl)o1	2.51µM*	?	9.53µM*	?	?	4.11µM*
O=c1cc(-c2ccc(O)c(O)c2)oc2ccccc12	.	.	.	14.1µM*	.	.
CC(C)=CC(=O)NCCc1ccccc1	.	.	13.5µM*	12.6µM*	.	.
COc1cc(OC)c(C2C=C(c3ccc(C)cc3)Nc3c(C(=O)Nc4ccccc4)cnn32)cc1OC (configuration not stated)	.	.	-15.1%	.	.	.
COc1ccc(Cn2c(C(=O)O)c(CNCCc3cc(OC)ccc3OC)c3ccc(C)cc32)cc1	.	.	6.3%	.	.	.
O=C(Nc1ccc(N2CCOCC2)c(Cl)c1)c1ccc(Cl)cc1	14.1%	?	16.9µM*	-85.5%	28.6%	-16.1%
Cc1ccc(C)c(-c2csc(-c3cccnc3)n2)c1	8.1%	16.2%	?	.	-0.3%	-2.8%
CC(=O)Nc1ccc(NC(=O)c2ccc(COc3ccc(C)cc3)o2)cc1	?	19.9%	-3.3%	.	?	3.4%
SMILES	NPC1 promoter act	ELG1 repair inh	FLuc modulator	SMN2 splice up	Rab9 promoter act	ELG1 genotoxic
N#C/C(=C(/O)COC(=O)c1ccccc1O)c1nc2ccccc2s1	-3.1%	6.9%	21.3µM*	-42.0%	0.7%	-8.8%
CCCCNC(=O)c1ccc2c(c1)S(=O)(=O)c1ccccc1C2=O	-4.3%	18.2%	15.1µM*	.	-5.4%	11.0%
O=C(O)COc1ccc2c(c1)O/C(=C\c1cccs1)C2=O	-4.9%	14.8%	1.9µM*	.	-0.9%	1.2%
CC(C)(C)CC(=O)NCC(c1ccc2c(c1)OCO2)N1CCN(c2ccccc2)CC1 (configuration not stated)	.	.	4.6%	.	.	.
CCCn1cc(S(=O)(=O)c2ccccc2)c(=O)c2cc(F)c(N3CCCC(C)C3)cc21 (configuration not stated)	.	.	-7.7%	.	.	.
COc1ccccc1NC(=O)c1ccc(NC(=O)COC(=O)c2cncc(Br)c2)cc1	.	?	.	.	.	2.5%
Cc1ccc(C(=O)N(CCc2ccccc2)Cc2ccccc2)cc1S(=O)(=O)N1CCCCC1	0.8%	?	2.7%	.	1.2%	-8.6%
CN(C)CCCCOc1ccc(Br)cc1Cl	-11.1%	-3.4%	0.6%	-19.7%	2.7%	-1.2%
CC(C)(C)n1ncc2c(=O)n(CC(=O)c3ccc(Cl)cc3)cnc21	2.82µM*	?	7.57µM*	17.8µM*	3.16µM*	17.6%
CCOc1ccc(CNCc2c(C(=O)O)n(Cc3ccccc3C)c3cc(OC)ccc23)cc1OC	.	.	-7.6%	.	.	.
O=C1N=C(N2CCCC2)S/C1=C\c1ccccc1	-3.4%	15.7%	-17.6%	-3.7%	3.1%	10.6%
Cc1cccc(NC(=S)/N=C(\N)Nc2nc(C)c3ccccc3n2)c1	0.2%	-10.8%	?	-34.3%	-9.5%	-2.7%
Cc1cnc(Nc2nc3ccccc3o2)nc1C(=O)Nc1cccc(C(F)(F)F)c1	-10.2%	?	-0.5%	-28.3%	-16.3%	?
O=C(N/N=C/c1ccc(OCc2ccccc2)cc1)c1ccco1	?	?	?	.	2.82µM*	19.5%
O=C(CCCOc1ccc(Cl)cc1Cl)n1nnc2ccccc21	-1.6%	1.6%	?	-7.5%	0.0%	0.9%
CC1(C)CC(/C=C/c2ccccc2)=Nc2ccccc2N1	?	?	4.26µM*	.	?	14.8%
COc1cc(C(=O)OCC(=O)Nc2cccc(S(=O)(=O)N3CCCC3)c2)ccc1OCC(C)C	-2.0%	-19.6%	?	.	-0.9%	5.6%
CCOc1ccc(NCc2cccn2-c2nnc(N3CCC(C(=O)NCc4ccccc4Cl)CC3)s2)cc1	.	.	-5.2%	-46.4%	.	.
c1ccc(Cn2c(-c3ccccc3)nc3nc4ccccc4nc32)cc1	-0.4%	20.6µM*	-11.6%	-23.4%	-2.0%	-5.7%
NC(=S)N/N=C/c1ccc(-n2nncc2-c2ccc(Cl)cc2)cc1	8.8%	?	?	.	-3.9%	-2.0%

Bioassay records (PubChem)
